Data on 26 molecules can be found in PubChem BioAssay (NCI).

Common to all, as to test: NCI-60 one-dose screen, 48 h (100 = growth as untreated, 0 = no growth, -100 = all killed)
Holding throughout (settings): 10 µM unless noted

The subject of assay [1] is DU-145 prostate.
Assay [2] relates to K-562 leukemia.
Assay [3] concerns MALME-3M melanoma.
Assay [4] relates to MDA-MB-231 breast.
The test system of assay [5] is RXF 393 renal.
Assay [6] deals with SF-268 CNS.
For assay [7], the system named is SF-295 CNS.
Assay [8] deals with SF-539 CNS.
In assay [9] the test system is UACC-257 melanoma.
The test system of assay [10] is M14 melanoma.

Each structure is given as a SMILES string. Compounds without any hit were thinned out: in the full panel of roughly 83,000, 20% have a hit.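 Negative percent growth values reflect cell death: -40 means 40% of the cells present at the start died, and -100 means all died.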 Unmarked numbers belong to inactive results. Calls of active or inactive are those of the source. Rule for the calls: active = growth percent below 10; inactive = the rest.

Turning to `NC1=C(Cl)C(=O)c2ccc(S(N)(=O)=O)cc2C1=O`, the growth in [1] was -90.1% (active); in [2] it was -12.7% (active); in [3], -96.1% (active); in [4], -3.41% (active); in assay [5] it was -99.2% (active); in assay [6] it was -74.4% (active). For the same molecule, the growth in [7] was -86.1% (active); in [8], -84.5% (active); in [9], -95.3% (active); in [10], -89.6% (active).
As for `Cc1oc(-c2ccc(Cl)cc2Cl)cc1C(=O)Nc1nccs1`, the growth in assay [1] is 104%; in [2], 95.1%; in assay [3], 85.1%; in assay [4], 83.2%; in assay [5], 88.2%; in assay [6] it was 100%. The growth was 87% in assay [7], 95.9% in assay [8], 114% in assay [9] and 99.5% in assay [10].
Take `COc1ccc(C2CC(c3ccc(Cl)cc3)=NN2/C=C2\SC(=S)N(NC(=O)Cc3ccccc3Nc3c(Cl)cccc3Cl)C2=O)cc1` (stereo not given): the growth in assay [1] was 72.5%; in assay [2], 1.36% (active); in assay [3], 60.5%; in [4], 42.1%; in assay [5], 66.2%; in assay [6] it was 62.9%. For the same molecule, the growth in assay [7] is 88%; in [8] it was 71.1%; in assay [9], 88.5%; in [10], 65.9%.
`CCCOc1cc2ccccc2cc1C(=O)Nc1nc(N)c2c(ccc3nccc32)[nH]1`: the growth in assay [1] is -65.8% (active); in [2] it was -28.9% (active); in [3], -76.1% (active); in assay [4], -67.1% (active); in [5] it was -77.1% (active); in assay [6], -68.6% (active). Also, the growth is -76.6% (active) in assay [7], -77.7% (active) in [8], -77.6% (active) in assay [9] and -69.8% (active) in assay [10].
Regarding `COc1cccc(-c2nc3sccn3c2-c2ccnc(NCCNS(=O)(=O)c3ccc(F)cc3)c2)c1`, the growth in [1] is 26.3%; in assay [2], 13.4%; in assay [3], 42.7%; in [4], 55.6%; in assay [5], 42.2%; in [6], 34.7%. Besides, the growth in assay [7] is 14.5%; in [8], 55.5%; in assay [9], 40%; in assay [10] it was 23.9%.
Regarding `O=C(Nc1ccccc1Cl)c1ccc(NC2=C(Cl)C(=O)N(C3CCCCC3)C2=O)cc1`, the growth in assay [1] was 28.8% [30 µM]; in [2] it was 25.3% [30 µM]; in [3], 80.6% [30 µM]; in assay [4], 85.4% [30 µM]; in assay [5], -12.1% [30 µM] (active); in assay [6], 60.5% [30 µM]. The growth in assay [7] is 21.6% [30 µM]; in assay [8] it was 82% [30 µM]; in [9], 54.9% [30 µM]; in assay [10] it was 92.6% [30 µM].
Regarding `O=C(CN(C(=O)Cn1c(=O)n2nnnc2c2ccccc21)c1ccccc1C(F)(F)F)Nc1ccc(C(F)(F)F)cc1`, the growth is 110% in [1]; 101% in [2]; 103% in assay [3]; 104% in [4]; 116% in assay [5]; 103% in [6]. In addition, the growth was 104% in [7], 101% in [8], 115% in assay [9] and 102% in [10].
For the molecule `O=C(O)COc1ccc(Cl)cc1C1CCCCC1`, the growth in assay [1] is 110%; in assay [2] it was 91.8%; in [3] it was 104%; in [4], 98.5%; in assay [5], 102%; in [6] it was 102%. The growth in [7] is 109%; in assay [8] it was 107%; in assay [9], 114%; in assay [10] it was 102%.
With `OC(COc1cccc2ccccc12)CN1CCN(c2ccccc2Cl)CC1` (stereo not given), the growth is 109% in assay [1]; 99.3% in assay [2]; 108% in assay [3]; 83.7% in assay [4]; 158% in assay [5]; 98.6% in assay [6]. Further, the growth in assay [7] was 86.4%; in assay [8] it was 93.2%; in assay [9] it was -1.88% (active); in assay [10] it was 84.7%.
For `CC1=C[C@H]2c3c(c(O)c(O)c4oc5cc(O)ccc5c(=O)c34)[C@H](c3cc(O)c(O)c4oc5cc(O)ccc5c(=O)c34)[C@H]2C(C)(C)C1`, the growth in [1] is 34.4%; in assay [2], 6.38% (active); in assay [3] it was 60.8%; in assay [4] it was 50.9%; in assay [5] it was 54.5%; in assay [6] it was 36%. In addition, the growth was 21.5% in assay [7], 20.4% in assay [8], 62.7% in [9] and 38.3% in [10].
For the molecule `CCN=C1C=CC(=C(c2ccc(N)cc2)c2ccc(N(CC)CC)c(C)c2)C=C1`, the growth in assay [1] was -20.6% (active); in assay [2] it was 3.56% (active); in [3] it was -31% (active); in assay [4], -17.6% (active); in [5], -16.7% (active); in assay [6], 4.51% (active). The growth was -19.1% (active) in assay [7], -31.2% (active) in [8], -0.947% (active) in [9] and -42.1% (active) in [10].
With `CCn1c(Cc2ccccc2Nc2c(Cl)cccc2Cl)nnc1SCC(=O)NN1C(=O)/C(=C/c2cc(OC)c(O)c(OC)c2)SC1=S`, the growth in [1] was 48.8%; in assay [2], 19.4%; in [3], 40.4%; in [4], 60.9%; in assay [5] it was 12.9%; in assay [6], 36.4%. Further, the growth in assay [7] is 23.5%; in assay [8] it was 13%; in [9], 63.7%; in assay [10], 19.5%.
As to `CC1CCNC(C)C1` (stereo not given), the growth is 110% in assay [1]; 108% in assay [2]; 110% in assay [3]; 107% in assay [4]; 108% in assay [5]; 104% in assay [6]. Moreover, the growth was 103% in [7], 99% in assay [8], 110% in assay [9] and 102% in assay [10].
In the case of `O=C(COc1ccc(/C=C2\COc3ccccc3C2=O)cc1)Nc1nccs1`, the growth in [1] was 107%; in [2], -8.33% (active); in assay [3] it was 88.5%; in assay [4], 95.9%; in [5] it was 96.4%; in assay [6], 92.8%. In addition, the growth is 112% in [7], 85.9% in [8], 98.5% in assay [9] and 93.2% in assay [10].
As to `c1ccc(Cn2cc(-c3nc4ccccc4s3)c3cccnc32)cc1`, the growth is 102% in assay [1]; 129% in [2]; 95% in assay [3]; 84% in assay [4]; 115% in [5]; 99% in assay [6]. For the same molecule, the growth in assay [7] is 102%; in assay [8], 100%; in assay [9] it was 110%; in assay [10], 106%.
Regarding `COc1cc(/C=C/c2cc(/C=C/c3ccc(O)c(OC)c3)n(-c3c(C)cccc3C)c(=O)n2)ccc1O`, the growth is 12.7% in assay [1]; 5.52% (active) in assay [2]; -14% (active) in assay [3]; 23.1% in assay [4]; -32.1% (active) in assay [5]; 8.69% (active) in [6]. For the same molecule, the growth in assay [7] is 8.43% (active); in assay [8] it was -23.5% (active); in assay [9] it was -6.5% (active); in [10], 8.07% (active).
Regarding `Cc1cc(N2CCOCC2)nc(NCc2cc(Nc3ccnc4cc(Cl)ccc34)ccc2F)n1`, the growth is -57.6% (active) in assay [1]; -4.96% (active) in [2]; -73.7% (active) in [3]; -78.3% (active) in assay [4]; -92.4% (active) in assay [5]; -52.5% (active) in assay [6]. Further, the growth was -84.4% (active) in assay [7], -80.4% (active) in assay [8], -68.3% (active) in assay [9] and -83.7% (active) in assay [10].
On to `Nc1ccc(S(=O)(=O)O)c2ccc(N=Nc3ccc(N=Nc4ccc(S(=O)(=O)O)cc4)c4ccccc34)c(O)c12`, for which the growth in assay [1] was 110%; in assay [2] it was 106%; in assay [3], 97.6%; in [4], 94.7%; in [5], 109%; in [6] it was 101%. The growth is 114% in assay [7], 123% in assay [8], 109% in assay [9] and 99.8% in assay [10].
For `CC(=O)O[C@H]1CC[C@]2(C)[C@H]3CC=C4[C@@H]5CC(C)(C)CC[C@]5(C(=O)NCCNCCN)CC[C@@]4(C)[C@]3(C)CC[C@H]2C1(C)C`, the growth was -45.3% (active) in [1]; -47.2% (active) in assay [2]; -71.2% (active) in assay [3]; -66.5% (active) in assay [4]; 44.9% in assay [5]; 74.3% in [6]. The growth in assay [7] is 92.8%; in [8], 70.3%; in assay [9], -42.3% (active); in [10], -81.4% (active).
For `COc1ccc(-n2nc(C)c3c(Oc4ccc(NC(=O)Nc5c(Cl)cccc5Cl)cc4)ncnc32)cc1`, the growth in assay [1] was 105%; in assay [2], 104%; in [3], 99.4%; in assay [4] it was 101%; in assay [5], 107%; in assay [6] it was 93.6%. Moreover, the growth in assay [7] is 100%; in assay [8], 96.7%; in assay [9], 102%; in assay [10] it was 110%.
With `COc1ccc(C(=O)COc2ccc(/C=C3\Oc4ccc(OC)cc4C3=O)cc2)cc1`, the growth in assay [1] is 116%; in [2] it was 16.8%; in [3] it was 102%; in [4] it was 89.7%; in assay [5], 110%; in assay [6], 121%. The growth in [7] is 81.9%; in assay [8], 104%; in assay [9] it was 94%; in assay [10], 110%.
On to `COc1ccc(NC2=C(Sc3nc(C)cc(C)n3)C(=O)N(Cc3ccccc3)C2=O)cc1Cl`, for which the growth in [1] was 113% [30 µM]; in assay [2], 69.7% [30 µM]; in assay [3] it was 95.4% [30 µM]; in assay [4] it was 85.4% [30 µM]; in assay [5] it was 50.8% [30 µM]; in [6], 57.8% [30 µM]. In addition, the growth was 39.6% [30 µM] in [7], 101% [30 µM] in assay [8], 43.9% [30 µM] in [9] and 95.9% [30 µM] in assay [10].
For the molecule `Cn1nc(N)c2cc([C@@H]3Nc4ccc5[nH]ncc5c4[C@H]4C5CCC(C5)[C@@H]34)ccc21` (stereo not given in full), the growth was 18.8% in assay [1]; 9.76% (active) in [2]; 52.7% in [3]; 48.5% in assay [4]; -11.1% (active) in [5]; 42.5% in assay [6]. The growth in [7] was 9.61% (active); in assay [8] it was -15.5% (active); in [9], 77.4%; in assay [10], 3.16% (active).
Take `Nc1n[nH]c2ccc([C@@H]3Nc4ccc5[nH]ncc5c4[C@H]4C5C=CC(C5)[C@@H]34)cc12` (stereo not given in full): the growth was 8.03% (active) in assay [1]; 8.61% (active) in assay [2]; 43.1% in assay [3]; 25.5% in assay [4]; 17.8% in assay [5]; 20.3% in [6]. In addition, the growth in assay [7] was 1.53% (active); in assay [8], -31.4% (active); in assay [9], 68.6%; in [10], 4.56% (active).
As to `COc1cc2nc(N3CCCC3)nc(NCC3CCCCC3)c2cc1OC`, the growth is 36.2% in assay [1]; -9.67% (active) in assay [2]; -87.8% (active) in assay [3]; -39.9% (active) in [4]; -84% (active) in assay [5]; 74.4% in assay [6]. Besides, the growth is -70.9% (active) in assay [7], -84.2% (active) in [8], -82.8% (active) in assay [9] and -79.3% (active) in assay [10].
For `Cn1cc(C(=O)c2nc(-c3c[nH]c4ccc(Br)cc34)no2)c2cc(F)ccc21`, the growth in assay [1] is 106%; in assay [2], 102%; in [3], 96.1%; in assay [4], 89%; in [5], 109%; in [6], 99.2%. Besides, the growth in [7] is 97.6%; in [8], 99.1%; in assay [9], 99.7%; in assay [10] it was 100%.
